Screening data (PubChem)
This excerpt belongs to a sample that is enriched for hits.
Tgondii IFNg: blocks Toxoplasma gondii growth in the presence of IFN-gamma; Toxoplasma gondii growth in IFN-gamma-treated host cells; stronger effect = lower value; activity change, negative = inhibition, % (no concentration beside the values); actives 3.8% (n = 69,000); AID 1259416; in the data active means activity change below about -70%, passing the limit was not always enough;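 further: host cells are HeLa cells infected with Toxoplasma gondii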
* hit, by the source's call; i = inactive.

SMILES	Tgondii IFNg
CN(C)CCNC(=O)c1cc(-c2ccn(-c3ccccc3)n2)n2ccccc12	-106*
COC(=O)c1cccc(NC(=O)N2CCC3(CC2)Nc2cc(F)ccc2-n2cccc23)c1	i
Cc1nc2nc(CC(=O)Nc3nc4c(s3)CCCCCC4)[nH]n2c(=O)c1C	-39
CCC(C(=O)N1CCN(c2ncccn2)CC1)n1c2ccccc2c2cnn(C)c(=O)c21 (centres undefined)	-86*
COC1CCCC(C(=O)N2CCC3(CC2)C(=O)Nc2ccc(-c4cccc(F)c4)cc23)C1 (centres undefined)	11
CCn1nc(C)c(Br)c1C(=O)Sc1ccc(C(F)(F)F)cc1	-13
O=C(c1ccc(/C=C/c2n[nH]c3ccccc23)cc1)N1CCNCC1	-67
O=C(O)c1nccnc1C(=O)N1CCN(c2ncccn2)CC1	21
NC(=O)c1cnc2n1CCN(C(=O)C1CCCc3c1[nH]c1ccccc31)C2 (centres undefined)	-3
O=S(=O)(c1cccc(Cl)c1)N1CCC2(CC1)Nc1cc(F)ccc1-n1cccc12	5
Cc1nn(Cc2nc(-c3ccc(NC(=O)c4ccccc4F)cc3)oc2C)c(C)c1C	-69
O=C1CN(C(=O)c2noc3c2CCCC3)CC(OCc2cccnc2)CN1CC1CCOCC1 (centres undefined)	-2
CN(Cc1cccc2ncccc12)C(=O)c1cccc(C2CCNC2)c1 (centres undefined)	4
Cc1oc(-c2ccc(C(=O)NCc3cccc(F)c3)cc2)nc1CN1CCN(c2ccccc2)CC1	14
COCC12CCCOC1CCN(C(=O)C1=CCCC1)C2 (centres undefined)	-81*
Cc1cc(C)cc(C(=O)Nc2ccc(N3CCOCC3)cc2)c1	11
CC(NCC(=O)NCc1ccccc1F)c1ccc(S(C)(=O)=O)cc1 (centres undefined)	0
COc1ncccc1C(=O)NCCC(=O)Nc1cccc(C)c1	-5
Cn1c2ccccc2c2c1cc(C(=O)N1CCCCC1)n2-c1ncccn1	6
Cc1cccc(OC2CCN(C(=O)c3nc4ccccc4n(C)c3=O)CC2)c1	7
Cc1cccc(C(C(=O)N2CCN(C)C3(CCN(C)CC3)C2)N(C)C)c1 (centres undefined)	-6
COCCN1CCOCC12CCN(CC(C)(C)O)CC2	2
Cc1nc(-c2ccccc2F)sc1C(=O)NCc1nc(Cc2ccccc2)no1	-6
CCN(CC)C(=O)CC1CC2(CCN(Cc3csc(C)n3)CC2)c2ccccc21 (centres undefined)	4
COc1cc(C(=O)O)ccc1NC(=O)[C@@H]1N[C@@H](CC(C)(C)C)[C@](C#N)(c2ccc(Cl)cc2F)[C@H]1c1cccc(Cl)c1F	-80*
SMILES	Tgondii IFNg
CCN(CC)CCCn1nnc2c(=O)oc3ccccc3c21	9
CS(=O)(=O)N1C[C@@H]2N[C@H](C1)[C@@H]2c1ccc(-c2ccccc2)cc1	-67
COc1ccccc1C1c2[nH]c3ccccc3c2CCN1Cc1nc2ccccc2n1C (centres undefined)	-54
COc1ccc(CNC(=O)c2nc(Nc3ccccc3)c3ccccc3n2)c(OC)c1	-54
Cc1ccccc1-c1ccc(C2[C@@H]3CN(S(=O)(=O)Cc4ccccc4)C[C@H]2N3)cc1 (some centres undefined)	-77*
Cc1oc(C2CCN(S(=O)(=O)c3cc(F)ccc3F)CC2)nc1C(=O)N1CCCC1	-13
Cc1ccc(-c2nc3c(s2)CN(S(=O)(=O)c2ccc(F)cc2F)CC3)cc1	-88*
COc1ccc(-c2ncnc3c2c(C(=O)N2CCCC2)c2ccccn23)cc1	-50
Cc1cc(SCc2ccc(C(=O)O)cc2)nc(SCc2ccc(Cl)cc2)n1	38
CCc1ccn2cc(-c3cc(-c4ccccc4)no3)nc2c1	-81*
Cc1ccccc1CNC(=O)Cn1ncc2c(N3CCCC3)ncnc21	33
Cc1oc(C2CCN(C(=O)Nc3cc(F)cc(F)c3)CC2)nc1C(=O)N1CCCC1	-28
CCn1c(-c2cc(NC(=O)c3cnccn3)n[nH]2)cc2ccc(OC)cc21	-103*
Cc1cccc(S(=O)(=O)N2CC[C@@H]3[C@@H](CO)Nc4ccc(-c5ccccc5F)cc4[C@@H]32)c1	-48
COc1ccc(CN2CCc3nc(N4CCOCC4)nc(NC4CC4)c3C2)cc1	0
CCC(OC(=O)c1ccco1)C(=O)NCc1ccccc1 (centres undefined)	-56
COCCN1C[C@H]2[C@@H](OC)CCN(S(=O)(=O)c3cn(C)cn3)[C@H]2C1	0
CCOc1ccc(-c2nc(CN(C)S(=O)(=O)c3ccccc3)c(C)o2)cc1	3
O=C(Cn1ncc2c(N3CCCCC3)ncnc21)Nc1cccc(Cl)c1	-47
CN1CCN(C(=O)NCc2nc(-c3cccc(F)c3)c(-c3ccccn3)[nH]2)CC1	1
CCN1c2cc(C)ccc2-n2cccc2C12CCN(C(=O)Nc1cccc(Br)c1)CC2	-84*
COc1ccc(OC)c(Nc2ncnc3ccc(Br)cc23)c1	-47
COCCCNC(=O)Cn1c(=O)c(S(=O)(=O)c2ccccc2)cc2ccccc21	13
CC1(C)CC(=O)c2c(C(F)(F)F)nn(-c3ccc(C(N)=O)c(NC4CCC(OC(=O)CN)CC4)c3)c2C1 (centres undefined)	-76*
Clc1ccc(NCn2nnc3ccccc32)cc1	90
SMILES	Tgondii IFNg
CC(C)N=C(N)/N=C(\N)Nc1ccc(Cl)cc1	12
Cn1c(=O)c2c(nc(Oc3ccccc3Br)n2C)n(C)c1=O	-75*
CC(C)(C)c1cc(-c2cc(C(C)(C)C)c(O)c(C(C)(C)C)c2)cc(C(C)(C)C)c1O	14
CS(=O)(=O)N1CCc2sc(C(=O)Nc3ccccc3F)cc21	-19
Cc1ccc2[nH]nc(C(=O)N3CCCC(N)CC3)c2c1 (centres undefined)	-40
CCC1CN(Cc2cncn2CC(C)C)CCC(=O)N1Cc1ccccc1 (centres undefined)	-11
COc1ccc(-c2nc(C)c(CCNC(=O)C(=O)Nc3ccccc3)s2)cc1	1
Cc1csc2c(N3CCC(O)(CO)CC3)ncnc12	2
COC(=O)[C@@H]1C[C@H](NC(=O)c2cc3sccc3[nH]2)CN1C	20
N#Cc1c(SCC(=O)NCc2cccc(Cl)c2)sc2c(=O)[nH]c(=O)[nH]c12	85
COc1ccc(S(=O)(=O)Nc2ccc3c(c2)C(=O)N([C@H](C)CO)C[C@H](C)[C@@H](CN(C)S(=O)(=O)c2ccc(Cl)cc2)OCCCC[C@H](C)O3)cc1	-113*
CNC(=O)c1ccc(-c2ccnc3c2ccn3C)o1	61
COc1cc2c(cc1OC)C(c1c(C)nn(-c3ccccc3)c1Cl)CC(=O)N2 (centres undefined)	-47
